The campaign covered roughly 580,000 compounds. About 6,100 (1.1%) were called active. Where a call stands in place of a potency, no number is given. Roughly 15% stayed inconclusive and do not appear here. Calls follow the shape of the dose curve; as a rule, active = well fitted inhibition curve with a large enough effect; inconclusive = small, poorly fitted or top-dose-only effect, or another doubt; inactive = no such curve, though single readings can be large or run the other way. Many of the other results were omitted from the sample, so actives are more common in it than they were.
biological target: Polyunsaturated fatty acid lipoxygenase ALOX12 (Homo sapiens) (UniProt P18054); experiment: Primary qHTS assay for inhibitors of human arachidonate 12S-lipoxygenase (ALOX12): Round 2; details: purified 12hLO, xylenol orange hydroperoxide absorbance; series mostly up to 108 µM
Sequence (P18054 whole entry, looked up): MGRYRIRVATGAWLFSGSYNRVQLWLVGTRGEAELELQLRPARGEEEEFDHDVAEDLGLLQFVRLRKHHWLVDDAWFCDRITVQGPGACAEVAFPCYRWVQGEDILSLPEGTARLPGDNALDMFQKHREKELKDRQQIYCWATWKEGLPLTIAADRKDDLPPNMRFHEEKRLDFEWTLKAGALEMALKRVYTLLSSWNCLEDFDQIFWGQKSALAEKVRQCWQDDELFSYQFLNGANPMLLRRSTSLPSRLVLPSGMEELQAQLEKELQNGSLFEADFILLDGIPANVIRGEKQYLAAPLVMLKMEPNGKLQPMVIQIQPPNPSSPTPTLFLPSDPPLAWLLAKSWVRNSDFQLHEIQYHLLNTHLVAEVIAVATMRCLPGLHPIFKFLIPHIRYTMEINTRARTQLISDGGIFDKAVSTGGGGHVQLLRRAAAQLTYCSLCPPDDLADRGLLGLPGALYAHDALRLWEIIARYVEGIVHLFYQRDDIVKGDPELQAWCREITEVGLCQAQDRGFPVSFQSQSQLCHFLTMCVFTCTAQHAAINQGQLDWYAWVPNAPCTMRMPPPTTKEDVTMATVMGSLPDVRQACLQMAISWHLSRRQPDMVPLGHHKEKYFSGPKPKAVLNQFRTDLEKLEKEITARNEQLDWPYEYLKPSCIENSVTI
Outline: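 Hydroperoxide product was detected by ferrous iron/xylenol orange as the 573 to 405 nm absorbance ratio. Arachidonic acid at 40 uM (final) was turned over for 30 min at room temperature by 150 nM human 12hLO, pH 7.0 Hepes buffer, after 15 min compound preincubation.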
Potency is read from the fitted curve at half-maximal effect.

| SMILES | Potency |
| --- | --- |
| CC(C)(C)CC(C)(C)NCc1ccco1 | inactive |
| CCOc1ccccc1NC(=O)c1cnc(N2CCCCC2)c2ccccc12 | inactive |
| O=[N+]([O-])c1cc(Cl)cc(/C=N/NC(=S)Nc2cc(S(=O)(=O)N3CCOCC3)ccc2Cl)c1O | 25.1 µM (active) |
| O=C(CSc1nc(CN2CCOCC2)nc2ccccc12)N1CCN(Cc2ccccc2)CC1 | inactive |
| N#CC1=C(N)Oc2[nH]c(=S)[nH]c(=O)c2C12C(=O)Nc1ccccc12 (stereo unspecified) | 14.1 µM (active) |
| COc1ccc(N2CCN(C(=O)CCNC(=O)c3ccc(Br)cc3)CC2)cc1 | inactive |
| Cc1ccc(-n2nnc(C(=O)NCC(C)C)c2C)cc1Cl | inactive |
| CCc1ccc(C(=O)Nc2ccc(Cl)cc2)cc1S(=O)(=O)N1CCOCC1 | inactive |
| C/C=C/C=C/C(=O)NCc1cccs1 | inactive |
| CC(C)c1cccc(NC(=O)Cc2n[nH]c(=O)c3ccccc23)c1 | inactive |
| Cc1cc2cc(-c3c(C)noc3C)nc(NCc3cccnc3)c2o1 | inactive |
| CC(CCc1ccccc1)NC(=O)C1CC=CCC1 (stereo unspecified) | inactive |
| O=C(O)/C=C/c1ccccc1Cl | inactive |
| O=[N+]([O-])c1ccccc1N/N=C1\CCc2ccccc21 | inactive |
| COc1ccc(CCNC(=O)CSc2nc(C)nc3c2oc2ccccc23)cc1OC | inactive |
| CCN(CC(=O)NC(C)C)C(=O)Cn1c(=O)c2c(ncn2CC(C)C)n(Cc2ccccc2)c1=O | inactive |
| N#CC1CCN(C(=O)c2nc(-c3ccc(Cl)cc3)c3ccccn23)CC1 | inactive |
| CCC(CO)Nc1nc2c(c(=O)n(C)c(=O)n2C)n1Cc1c(Cl)cccc1Cl (stereo unspecified) | inactive |
| O=C(OCC(=O)N1CCOCC1)c1ccc2ccccc2c1 | inactive |
| COc1ccccc1-c1cc(NCc2cccs2)ncn1 | inactive |
| Cc1csc(NC(=O)CCc2ncc(-c3ccc(Cl)cc3Cl)o2)n1 | inactive |
| O=C(Nc1ccc(Cl)cc1)c1csc([C@@H]2O[C@H](CO)[C@H](O)[C@H](O)[C@H]2O)n1 | inactive |

| SMILES | Potency |
| --- | --- |
| CN(C)c1ccc(C=O)s1 | inactive |
| Cc1ccc(S(=O)(=O)/N=C2\C=C(NS(=O)(=O)c3ccc(C)cc3)C(=O)c3ccccc32)cc1 | 15.8 µM (active) |
| CNC(=O)c1ccc(-c2nc(CN3CCN(S(=O)(=O)c4ccc(C)c(C)c4)CC3)c(C)o2)cc1 | inactive |
| COc1ccc2c(c1)CCc1c-2n[nH]c1C(=O)N1CCC(c2noc(COc3ccc(C)cc3)n2)CC1 | inactive |
| CC(Sc1ccccn1)C(=O)Nc1cccc(Cl)c1 (stereo unspecified) | inactive |
| NC(=O)c1ccc(S(=O)(=O)N2CCN(C(=O)c3cc4c(s3)CCC4)CC2)cc1 | inactive |
| CNc1cc(-c2c(C)noc2C)ncn1 | inactive |
| Cc1cc(OC(C)C(=O)Nc2sc3c(c2C(N)=O)CCCC3)ccc1Cl (stereo unspecified) | inactive |
| COC(=O)C1=C(C)N=C2SC=C(CC(=O)NCc3ccccc3F)N2C1c1ccccc1Cl (stereo unspecified) | inactive |
| O=C(Nc1ccc(Cl)cc1)c1csc(C(O)c2cccc(C(F)(F)F)c2)n1 (stereo unspecified) | 22.4 µM (active) |
| CCOC(=O)c1c(NC(=O)C2(C)Cc3ccccc3C(=O)O2)sc2c1CCCC2 (stereo unspecified) | inactive |
| O=C(Oc1ccccc1Cl)c1ccc(N2CCOCC2)c([N+](=O)[O-])c1 | inactive |
| CCCc1c(C)nc(Nc2nc(C)c3ccc(C)cc3n2)[nH]c1=O | inactive |
| CN(C)[C@H]1CCCCN(C(=O)CC2CCN(Cc3ccccc3)CC2)C1 | inactive |
| CCc1ccccc1NC(=O)CSc1nc2c(=O)[nH]cnc2n1CC | inactive |
| O=C(OCc1nc2ccccc2o1)c1ccc2ccccc2c1 | inactive |
| COCc1ccc(CNC(=O)c2ccc(C#N)cc2)cc1 | inactive |
| Cc1cccc(NC(c2cccc(F)c2)c2ccc3ccc(C)nc3c2O)n1 (stereo unspecified) | 25.1 µM (active) |
| CCCn1nc(C(=O)N(CCOC)Cc2cccs2)c2ccccc2c1=O | inactive |
| CCC(=O)Nc1cccc(C(=O)OCc2cc(=O)n3nc(CC)sc3n2)c1 | inactive |
| C=CCNC(=S)/N=c1/ccccn1Cc1ccccc1 | 44.7 µM (active) |
| Cc1nn2c(c1-c1ccccc1C(C)C)N(C(=O)c1cccc(C#N)c1)CCC2 | inactive |

| SMILES | Potency |
| --- | --- |
| C[C@H]1CN(C(=O)Nc2ccc(F)cc2)C[C@@H]1c1nc(-c2ccccc2)no1 | inactive |
| O=C(NCC1CCOCC1)C1COc2ccccc2O1 (stereo unspecified) | inactive |
| COc1ccc(CCc2nnc(NS(=O)(=O)Cc3ccccc3)s2)cc1 | inactive |
| CC(c1ccc(S(N)(=O)=O)cc1)N(C)C(=O)CCc1ncc(-c2ccc(Cl)cc2)o1 (stereo unspecified) | inactive |
| CC(=O)NC(NC(=S)Nc1c(C)n(C)n(-c2ccccc2)c1=O)C(Cl)(Cl)Cl (stereo unspecified) | inactive |
| COc1cccc(CN(C(=O)c2oc3cc(Br)ccc3c2C)C2CCS(=O)(=O)C2)c1 (stereo unspecified) | inactive |
| CCC(CC)C(=O)Nc1sc(Nc2ccc(C)cc2)nc1C(N)=O | inactive |
| CCN1C(=O)N/C(=C/c2cn(CC(=O)Nc3ccc(F)cc3)c3ccccc23)C1=O | inactive |
| Cc1cccc(C)c1NC(=O)C(c1ccc(C(F)(F)F)cc1)n1c(=O)c(-c2ccco2)nc2ccccc21 (stereo unspecified) | 14.1 µM (active) |
| COc1ccc(-c2nc3ccncc3[nH]2)cc1 | inactive |
| CC(C)Oc1c(Br)cc(Br)cc1/C=N/NC(N)=S | 35.5 µM (active) |
| CN1c2ccc(C=O)c3c(C=O)ccc(c23)N(C)C1(C)C | 28.2 µM (active) |
| O=C(Cn1ccc2cc(Cl)ccc21)Nc1ccc2[nH]ccc2c1 | inactive |
| Clc1ccccc1CSc1nnc(-c2ccco2)c(-c2ccco2)n1 | 3.55 µM (active) |
| N#CC1=C(N)OC2=C(C(=O)CCC2)C1c1ccc(-c2ccc(Cl)cc2Cl)o1 (stereo unspecified) | 28.2 µM (active) |
| Cc1ccc(C(=O)c2ccc(N3CCN(C)CC3)c([N+](=O)[O-])c2)cc1 | inactive |
| O=C(c1ccc(F)c(F)c1)N1CCC([C@@H]2CNC[C@H]2CO)CC1 | inactive |
| COC(=O)c1cc(C)nc2c1c(=O)n(Cc1cccc(Cl)c1)c(=O)n2-c1ccccc1 | inactive |
| CCOC(=O)c1cccc(NC(=O)C2=Cc3ccccc3OC=C2)c1 | inactive |
| C(=NCc1ccccc1)c1cn(-c2ccccc2)nc1-c1cccs1 | 50.1 µM (active) |
| C/C(=N\NC(=O)CNC(=O)C(c1ccccc1)c1ccccc1)c1ccc(C)cc1 | inactive |
| Cc1ccc(C2CC(=O)C3=C(C2)OC(N)=C(C#N)C32C(=O)Nc3ccccc32)cc1 (stereo unspecified) | inactive |

Reference: PubChem BioAssay AID1671190 (National Center for Advancing Translational Sciences (NCATS), 2021)
